The list is not random: actives were taken first. Their share in the collection is about 2.3%.
ERK AVP inh: inhibitors of vasopressin-stimulated ERK signaling pathway | Potency, µM (doses to about 57.5 µM), for the others: top-dose activity, negative = inhibition, most hits filed as inhibitors | 72,000 tested, 0.99% active | HEK293-V1b, vasopressin-stimulated pERK AlphaScreen; further: on the % scale 0 is the no-effect control and ±100 the full control effect; nearly all actives have a fitted effect of over 55% in size
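qHTS, compounds titrated on V1b-expressing HEK293 cells. Preincubation 30 min at 37C, vasopressin 25 nM for 5 min, lysis 10 min, bead incubation 5 hr at room temperature.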
Imprint erasure: inducers of genomic imprint erasure in mouse ES cells; mouse ES Peg3-LacZ reporter, beta-gal luminescence, 40 h; Potency, µM (series often up to 60.7 µM), for the others: top-dose activity change, positive = activation, hits mostly activators; 110,000 tested, 0.02% active; AID 1948
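Each well holds 300 Peg3LacZ-Neo (maternal) female ES cells incubated 40 h at 37C, 5% CO2. LacZ is measured by BetaGlo luminescence, with AC50 and maximum efficacy derived from dose-response curves.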
p53ts 39C tox: cytotoxicity in p53ts cells at nonpermissive temperature. H1299-p53A138V viability at 39C, ATP luminescence, 24 h. Potency, µM (doses to about 46.1 µM), for the others: at the highest dose activity change, negative = cell killing, hits mostly cytotoxic. 130,000 tested, 1.5% active. AID 902; further: on the % scale 0 is the no-effect control and ±100 the full control effect; nearly all actives have a fitted effect of over 55% in size
p53ts 32C tox: p53ts cell cytotoxicity, permissive temperature; Potency, µM (highest dose often 46.1 µM), for inactives: at the highest dose activity change, negative = cytotoxicity, usual class: cytotoxic; 130,000 tested, 0.93% active; H1299-p53A138V at 32C, ATP luminescence viability, 24 h;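 further: 0% = DMSO and -100% = full killing by reference compound; nearly all actives have a fitted effect of over 55% in size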
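Cells: H1299 p53ts (A138V), 600/well, pre-incubated 16–30 h at 37C. Cpd up to 46 uM, 24 h, 32C. Readout: ATPlite luminescence, 20 min RT. Normalization: DMSO vs tamoxifen 100 uM. AC50 by Hill equation.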
IkB signaling: suppresses IkB signaling in ABC-DLBCL reporter cells. ABC-DLBCL IkBa-CBG/CBR dual luciferase ratio, 4 h; response scale: scaled: untreated 0%, proteasome inhibitor 100%. Potency, µM (titrated, usually from 57.1 µM), inactives show at the highest dose IkBa stabilization activation. 110,000 tested, 0.04% active. AID 445; active means well fitted curve in the direction sought with a large enough effect in the signal ratio, not every such curve was filed as active; inconclusive means small, poorly fitted or top-dose-only effect, or a change in a side signal; the % refers to the signal ratio;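 further: the direction sought is a rising ratio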
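In this assay, an IκBα–CBG68 fusion accumulates when IKK-driven degradation is blocked; native CBR normalizes for cell number. OCI-Ly3 cells were treated 4 h with compound and doxycycline, then green and red light read after Chroma-Glo addition.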
The depositor's hits bear a star; ? = inconclusive; / = no result given; ! = repeats disagree; [ ] = dose if it differs, or a comment. Unless noted, the call rests on the fitted dose curve; in most records, active means well fitted curve in the direction sought with a large enough effect; inconclusive means small, poorly fitted or top-dose-only effect, or another doubt; inactive means no such curve, though single readings can be large; an effect the other way counts as inactive or inconclusive. Potency means the concentration at half of the fitted maximal effect.

SMILES	ERK AVP inh	Imprint erasure	p53ts 39C tox	p53ts 32C tox	IkB signaling
Cc1cccc2cc(CN(Cc3ccco3)S(=O)(=O)c3ccc4c(c3)OCCO4)c(=O)[nH]c12	10µM*	-12.5%	-17.2%	-11.6%	?
O=C(Nc1cccc(O)c1)c1noc2c1CCc1ccccc1-2	/	-54.5%[10.9 µM]	2.51µM*	3.98µM*	?
CC[C@@H](C)[C@H]1O[C@]2(CC[C@@H]1C)C[C@@H]1C[C@H](C/C=C(/C)[C@H](O[C@@H]3C[C@H](OC)[C@H](O[C@@H]4C[C@H](OC)[C@@H](O)[C@H](C)O4)[C@H](C)O3)[C@@H](C)/C=C\C=C3CO[C@@H]4[C@H](O)C(C)=C[C@@H](C(=O)O1)[C@]34O)O2 (tested in a mixture with another compound)	2.0%	-4.9%	12.6µM*	12.6µM*	?
COc1ccc2c(c1)OC1(O)COc3cc(OC)c(OC)cc3C1=C2 (stereo not drawn)	?	-10.1%	-5.9%	-2.3%	/
O=c1c(O)c(-c2ccc(O)c(O)c2)oc2c(OC[C@H]3O[C@@H](O)[C@@H](O)[C@H](O)[C@@H]3O)c(O)cc(O)c12	/	/	/	/	-0.3%[11.4 µM]
Clc1ccc(-n2nnnc2Sc2ncnc3sccc23)cc1	15.1%	-39.2%	20µM*	?	?
O=C(NCCc1ccccc1Cl)c1ccc(Cn2c(=O)c3cccn3c3cccnc32)cc1	/	?	?	10µM*	4.6%
Cc1cc2ccccc2c[n+]1CC(O)C[n+]1cc2ccccc2cc1C	-12.4%[11.5 µM]	-19.1%[10.9 µM]	27.7%[9.22 µM]	3.6%[9.22 µM]	0.2%[11.4 µM]
CC(=O)OCC1OC(C#Cc2ccc(F)cc2F)C=CC1OC(C)=O (stereo not drawn)	16.1%[11.5 µM]	/	?	-5.7%[9.22 µM]	/
CCCCCCCCCCCCC(=O)N1CCCC[C@H]1CNC(=O)[C@@H](N)CCCCN	-0.3%	-35.4%	31.6µM*	-6.8%	0.0%
CCCN(CCC)CC(O)Cn1cc(/C=C/C(=O)c2ccc(C)cc2)c2ccccc21 (stereo not drawn)	/	10.8%[10.9 µM]	12.6µM*	?	?
CCCCN(C)CC(O)Cn1cc(/C=C/C(=O)c2ccc(Br)cc2)c2ccccc21 (stereo not drawn)	/	-4.4%[10.9 µM]	?	?	?
O=C(Nc1nc2c(s1)CCCC2)c1ccc2ncsc2c1	/	-34.9%	?	?	?
Cc1cccc2c1-c1sc(C(=O)NCCCN3CCN(c4cccc(Cl)c4)CC3)cc1CO2	/	-31.0%[10.9 µM]	12.6µM*	-3.4%	1.5%
Nn1c(-c2cccs2)nc2sc3c(c2c1=O)CCCC3	12.2%	-53.6%	?	10µM*	?
CC1(C)Cc2c(sc3nc(-c4cccs4)n(N)c(=O)c23)CO1	?	-12.5%	?	?	?
Cc1cc(C)nc(Nc2ccc(N3CCOCC3)cc2)n1	?	-15.1%	?	12.6µM*	-3.3%
C/C(CCC(=O)OC[C@@H]1O[C@H](C#Cc2ccccc2)C=C[C@@H]1Oc1ccc(C)cc1)=N/OC[C@@H](C)[C@H](OCc1ccccc1)C(C)C	-19.3%[11.5 µM]	/	-4.1%[9.22 µM]	-6.2%[9.22 µM]	/
Cc1cc2nc(-c3cccc(NC(=O)C(C)C)c3C)oc2cc1C	/	-12.0%[10.9 µM]	0.126µM*	?	4.3%
COc1ccccc1CNC(=O)CCn1nc(C)c2c(C)n(-c3ccccc3)nc2c1=O	/	27.1%[10.9 µM]	2.6%	6.9%	2.4%
O=C(/C=C/c1cn(CC(O)CN2CCCCCC2)c2ccccc12)c1ccc(Br)cc1 (stereo not drawn)	/	9.7%[10.9 µM]	?	-4.0%	6.1%
Cc1cccc2c1-c1sc(C(=O)NCc3ccc(Cl)cc3)cc1CO2	/	-6.9%[10.9 µM]	?	-19.6%	?
FC(F)(F)c1cc(NC(=S)N2c3ccccc3-n3cccc3[C@H]2c2cccnc2)cc(C(F)(F)F)c1	-13.3%[11.5 µM]	-6.2%[10.9 µM]	1.9%[9.22 µM]	4.5%[9.22 µM]	-1.9%[11.4 µM]
Nc1cccc(-c2cn3ccsc3n2)c1	/	-45.4%[10.9 µM]	25.1µM*	?	2.8%
CCOC(=O)COc1ccc(-c2nnc(-c3ccccc3)o2)cc1	8.7%	-95.2%	?	10µM*	?
SMILES	ERK AVP inh	Imprint erasure	p53ts 39C tox	p53ts 32C tox	IkB signaling
COc1cccc(CNC(=O)CSc2nnc(C)c3c(C)n(-c4ccccc4)nc23)c1OC	/	11.5%[10.9 µM]	25.1µM*	-6.4%	?
CCN1CCN(CCCNC(=O)c2cc3c(s2)-c2c(C)cccc2OC3)CC1	/	-9.2%[10.9 µM]	25.1µM*	?	?
Oc1ccc(-c2nc(-c3ccc(F)cc3)c(-c3ccncc3)[nH]2)cc1	7.94µM*	-5.4%	-2.3%	12.6%	?
O=C(NCc1ccco1)c1ccc2c(c1)N(Cc1c(F)cccc1Cl)C(=O)c1ccccc1S2	/	-10.8%[10.9 µM]	15.0%	7.4%	0.0%
COc1cc(O)c(C(=O)/C=C/c2ccc(OC)c(O)c2)c(OC)c1	?	-37.4%	62.7%	10µM*	/
CCOCCCNS(=O)(=O)c1ccc2c(c1)CCN2C(C)=O	8.2%	-8.2%	-11.8%	3.9%	-1.4%
CC1(C)S[C@@H]2[C@H](C(=O)O)N=C(Cc3ccccc3)N2[C@H]1C(=O)O	-4.1%[11.5 µM]	-4.4%[10.9 µM]	-3.4%[9.22 µM]	4.6%[9.22 µM]	2.2%[11.4 µM]
CCOC(=O)c1nn(-c2ccc3c(c2)CCN3C(C)=O)cc1O	4.1%	-64.2%	3.98µM*	5.01µM*	0.1%
COc1ccc(N2CCn3c2nc2c3c(=O)n(CCCc3ccccc3)c(=O)n2C)c(OC)c1	12.6µM*	-18.8%	25.3%	-7.2%	?
CCCCn1cnc2c(SC)ncnc21	-13.0%[11.5 µM]	-1.6%[10.9 µM]	3.3%[9.22 µM]	10.9%[9.22 µM]	-0.4%[11.4 µM]
Cc1ccc(-n2nc3c(N4CCC(C(=O)NCCc5ccccc5C)CC4)nnc(C)c3c2C)cc1	/	-6.8%[10.9 µM]	20µM*	?	?
O=C(c1cc(-c2ccc(Cl)cc2)on1)N1CCOCC1	?	-66.0%	12.6µM*	10µM*	?
Oc1ccc(Cl)c2cccnc12	-19.7%	-2.4%	-14.0%	-10.0%	/
COc1ccc2c(c1)[n+]([O-])c(/C(C)=N/NC(N)=S)c(C)[n+]2[O-]	-14.9%[11.5 µM]	/	2.7%[9.22 µM]	6.4%[9.22 µM]	1.3%[11.4 µM]
O=C(O)C(Cl)(c1ccccc1)c1ccccc1	2.8%[11.5 µM]	1.2%[10.9 µM]	1.2%[9.22 µM]	-13.5%[9.22 µM]	1.2%[11.4 µM]
CC(C)(C)OC(=O)N1CCC(c2c(C(=O)NCCN3CCC(Cc4ccccc4)CC3)cnn2-c2ccccc2)CC1	/	-14.6%[10.9 µM]	31.6µM*	?	-6.7%
Cc1ccc(NC(=O)CCc2c(C)nn(-c3ccc(N4CCCCC4)nn3)c2C)cc1F	/	-17.8%[10.9 µM]	12.6µM*	?	?
CN1CCC(CNC(=O)c2ccc(Cc3nc4ccccc4[nH]3)cc2)CC1	/	/	-6.6%	-2.2%	/
Cc1cccc(C(=O)Nc2nc3c(s2)CCCC3)c1	/	-28.3%[10.9 µM]	12.6µM*	10µM*	?
N#C/C(=C\c1ccc(-c2ccc(Cl)c(C(=O)O)c2)o1)c1nc2ccccc2[nH]1	/	-9.7%[10.9 µM]	-9.1%	?	?
O=C(O)c1ccc(Cl)c(S(=O)(=O)Nc2ccccc2F)c1	/	/	-1.2%	-1.5%	/
